From PubChem BioAssay come the findings set out here.

The structures appear in SMILES notation. Unmarked numbers belong to inactive results. For some of these results: Measured potencies and affinities stand elsewhere. Activity calls are given as the source filed them. Unless noted, how the calls were made is not given here.

Assay [1] in a line: antimalarial activity against Dd2 strain (AID 2302;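 active means growth inhibition above 50% at the single 2 µM test dose, taken to imply half-maximal potency below 2 µM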;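 further: 0% = DMSO untreated growth and 100% = chloroquine plus artemisinin killed control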). Particulars: P. falciparum Dd2 in RBCs, LDH growth readout, 72 h; at 2 µM; stronger effect = higher value.
The nature of assay [2]: HepG2 cytotoxicity, primary screen, cytotoxicity control for P. falciparum antimalarial project, cell-based, ATP luminescence (AID 2303;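 active means inhibition above 50%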;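 further: 0% = DMSO wells and 100% = digitonin-killed cells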). Particulars: HepG2 viability, 24-48 h, at 10 µM, stronger effect = higher value.
The target in assay [3] is L-lactate dehydrogenase (Plasmodium falciparum (isolate CDC / Honduras)) (UniProt Q27743). As to the kind of experiment: PfLDH activity inhibition – cell lysate, 3D7 strain, counter-screen for P. falciparum growth inhibition project (AID 2304).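 Further: 0% = vehicle and 100% = reference inhibitor.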 The note with it: P. falciparum 3D7 crude extract, LDH APAD/NBT absorbance; at 2 µM; stronger effect = higher value.
A short description of assay [4]: inhibition of 3D7 malaria parasite growth – strain 3D7 (AID 2306).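 Further: 0% = DMSO wells and 100% = chloroquine plus artemisinin control wells.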 Particulars: P. falciparum 3D7 erythrocytic growth, LDH absorbance, 72 h; at 2 µM; stronger effect = higher value.
Assay [5] concerns the target Calcium-dependent protein kinase 1 (Plasmodium falciparum (isolate 3D7)) (UniProt P62344). As to the kind of experiment: PfCDPK1 kinase inhibitors, biochemical, TCAMS library (AID 1159585; cut-off not given, nearly all actives have IC50 up to about 0.98 µM;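 further: inhibitors leave more ATP so luminescence rises with inhibition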). Particulars: recombinant PfCDPK1, Kinase-Glo ATP depletion luminescence. In general terms: Kinase-Glo reads ATP consumption through a luciferase reaction.
The target of assay [6] is Plasmodium falciparum protein kinase 6 (PK6, PF3D7_1337100) (UniProt Q8IDW1). As to the kind of experiment: PfPK6 kinase inhibitors, biochemical, TCAMS library (AID 1159586). Particulars: recombinant PfPK6, Kinase-Glo ATP depletion luminescence.
For assay [7], the target named is Protein kinase 7 (PK7), Plasmodium falciparum 3D7 (PF3D7_0213400) (UniProt Q7YTF7). As to the kind of experiment: inhibition of Plasmodium PK7 catalytic activity – biochemical, TCAMS antimalarial set, Kinase-Glo luminescence (AID 1159587). Particulars: recombinant PfPK7, Kinase-Glo ATP depletion luminescence.
For assay [8], the target named is Calcium-dependent protein kinase 4 (Plasmodium falciparum (isolate 3D7)) (UniProt Q8IBS5). As to the kind of experiment: PfCDPK4 kinase inhibitors, biochemical, TCAMS library (AID 1159588; cut-off not given, nearly all actives have IC50 up to about 0.91 µM). The note with it: recombinant PfCDPK4, Kinase-Glo ATP depletion luminescence.
Sequence of Calcium-dependent protein kinase 4 (Plasmodium falciparum (isolate 3D7)) (Q8IBS5 whole entry, looked up): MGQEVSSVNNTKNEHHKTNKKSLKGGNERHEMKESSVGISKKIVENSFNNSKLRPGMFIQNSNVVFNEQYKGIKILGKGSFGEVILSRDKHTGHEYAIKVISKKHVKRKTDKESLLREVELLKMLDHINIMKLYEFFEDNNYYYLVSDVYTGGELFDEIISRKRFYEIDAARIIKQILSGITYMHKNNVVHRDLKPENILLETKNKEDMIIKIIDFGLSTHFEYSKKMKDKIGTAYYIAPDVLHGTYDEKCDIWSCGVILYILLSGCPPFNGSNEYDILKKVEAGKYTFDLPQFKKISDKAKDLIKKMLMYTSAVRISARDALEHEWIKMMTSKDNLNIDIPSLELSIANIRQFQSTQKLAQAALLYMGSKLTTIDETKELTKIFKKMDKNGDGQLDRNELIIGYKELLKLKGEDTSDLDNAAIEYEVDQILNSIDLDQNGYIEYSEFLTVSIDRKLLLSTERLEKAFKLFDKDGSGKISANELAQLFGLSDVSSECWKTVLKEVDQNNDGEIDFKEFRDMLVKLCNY

Sequence of Plasmodium falciparum protein kinase 6 (PK6, PF3D7_1337100) (Q8IDW1 1-305): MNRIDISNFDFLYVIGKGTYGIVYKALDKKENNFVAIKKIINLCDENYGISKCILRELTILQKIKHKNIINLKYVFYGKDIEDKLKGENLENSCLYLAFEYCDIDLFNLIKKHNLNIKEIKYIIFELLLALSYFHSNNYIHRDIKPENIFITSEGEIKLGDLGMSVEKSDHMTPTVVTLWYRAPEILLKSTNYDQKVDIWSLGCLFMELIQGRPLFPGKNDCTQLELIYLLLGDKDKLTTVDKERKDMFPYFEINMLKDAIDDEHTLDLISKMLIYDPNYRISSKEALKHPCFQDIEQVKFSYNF
Sequence of Protein kinase 7 (PK7), Plasmodium falciparum 3D7 (PF3D7_0213400) (Q7YTF7 1-343): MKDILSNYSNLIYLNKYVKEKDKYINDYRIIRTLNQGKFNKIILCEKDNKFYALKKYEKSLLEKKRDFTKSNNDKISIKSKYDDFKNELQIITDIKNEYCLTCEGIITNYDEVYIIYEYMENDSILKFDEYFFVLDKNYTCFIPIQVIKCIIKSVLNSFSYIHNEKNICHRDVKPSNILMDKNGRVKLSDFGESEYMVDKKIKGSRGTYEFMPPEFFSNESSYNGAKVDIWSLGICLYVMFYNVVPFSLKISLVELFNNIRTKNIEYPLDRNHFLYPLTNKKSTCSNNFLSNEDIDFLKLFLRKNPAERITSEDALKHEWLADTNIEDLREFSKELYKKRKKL
Sequence of Calcium-dependent protein kinase 1 (Plasmodium falciparum (isolate 3D7)) (P62344 whole entry, looked up): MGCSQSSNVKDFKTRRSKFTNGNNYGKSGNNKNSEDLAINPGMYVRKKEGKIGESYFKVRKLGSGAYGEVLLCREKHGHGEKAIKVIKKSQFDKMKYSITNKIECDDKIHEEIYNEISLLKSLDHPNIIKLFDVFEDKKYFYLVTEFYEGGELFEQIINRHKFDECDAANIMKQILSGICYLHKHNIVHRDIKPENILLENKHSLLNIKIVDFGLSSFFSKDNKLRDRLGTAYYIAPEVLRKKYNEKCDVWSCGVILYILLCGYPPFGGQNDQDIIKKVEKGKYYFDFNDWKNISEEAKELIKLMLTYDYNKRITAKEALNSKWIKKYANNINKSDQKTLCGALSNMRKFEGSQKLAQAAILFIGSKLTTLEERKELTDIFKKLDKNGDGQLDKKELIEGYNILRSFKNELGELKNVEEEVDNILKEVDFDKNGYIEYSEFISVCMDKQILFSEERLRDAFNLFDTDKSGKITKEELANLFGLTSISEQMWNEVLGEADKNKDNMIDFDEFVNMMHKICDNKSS
Sequence of L-lactate dehydrogenase (Plasmodium falciparum (isolate CDC / Honduras)) (Q27743 whole entry, looked up): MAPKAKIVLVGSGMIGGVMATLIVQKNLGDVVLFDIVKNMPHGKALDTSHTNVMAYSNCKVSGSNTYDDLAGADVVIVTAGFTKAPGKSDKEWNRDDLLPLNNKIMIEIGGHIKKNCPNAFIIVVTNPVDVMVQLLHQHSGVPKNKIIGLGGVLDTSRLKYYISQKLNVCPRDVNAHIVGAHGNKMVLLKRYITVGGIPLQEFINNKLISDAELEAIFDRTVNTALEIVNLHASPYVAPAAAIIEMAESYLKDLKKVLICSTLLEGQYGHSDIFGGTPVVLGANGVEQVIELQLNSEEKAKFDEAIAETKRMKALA

On to `CCOC(=O)c1ccc(NC(=O)NC2CCN(CCCCCNC(=O)/C=C/c3ccc(Cl)c(Cl)c3)C2)cc1` (stereo not given), for which the growth inhibition in assay [1] was 0%; in assay [4] it was 98% (active). Besides, the inhibition (as a rule, the drop in the measured response relative to a control, in per cent) in assay [2] was 23%; in assay [3] it was -3%. For the same compound, the outcome in assay [5], in assay [6], in assay [7] and in assay [8] was inactive.
With `O=C(/C=C/c1ccc(Cl)c(Cl)c1)N1CCC(CN2CCC(c3c[nH]c4ncccc34)CC2)CC1`, the growth inhibition in assay [1] is 20%; in assay [4] it was 84% (active). The inhibition in assay [2] is 38%; in assay [3], -1%. Further, the outcome in assay [5], in assay [6], in assay [7] and in assay [8] was inactive.
`CC(C)(C)c1ccc(C(=O)Nc2cccc(Nc3c(C(=O)NCc4cccc(C(F)(F)F)c4)cnc4c(O)cccc34)c2)cc1`: the growth inhibition in assay [1] is 79% (active); in assay [4], 83% (active). The values for the inhibition in assay [2] and in assay [3] were 40% and 1%, respectively. Also, the result in assay [5], in assay [6], in assay [7] and in assay [8] was inactive.
As to `COc1cccc(OC)c1OCCCON1C(N)=NC(N)=NC1(C)C`, the growth inhibition in assay [1] was 96% (active); in assay [4], 95% (active). The inhibition in assay [2] was 53% (active); in assay [3], 1%. Besides, the outcome in assay [5], in assay [6], in assay [7] and in assay [8] was inactive.
Regarding `CN(C)CC(=O)NCC(NCCCNc1cc(=O)c2ccccc2[nH]1)c1cc(Br)cc(Br)c1` (stereo not given), the results for the growth inhibition in assay [1] and in assay [4] were 2% and 98% (active), respectively. The figures for the inhibition in assay [2] and in assay [3] were 6% and 1%, respectively. Besides, the outcome in assay [5], in assay [6], in assay [7] and in assay [8] was inactive.
Regarding `O=C(Cc1ccccc1)NC1CCN(c2ccnc3cc(Cl)ccc23)C1` (stereo not given), the growth inhibition in assay [1] is 78% (active); in assay [4] it was 101% (active). The inhibition in assay [2] was 6%; in assay [3], -6%. In addition, the outcome in assay [5], in assay [6], in assay [7] and in assay [8] was inactive.
For the compound `O=C(NCc1cccc(C(F)(F)F)c1)c1ccc(CNC(=O)c2ccc(O)c(-c3ccc(Cl)c(Cl)c3)c2)cc1`, the figures for the growth inhibition in assay [1] and in assay [4] were 15% and 92% (active), respectively. For the same compound, the inhibition in assay [2] is 7%; in assay [3], 2%. The result in assay [5], in assay [6], in assay [7] and in assay [8] was inactive.
`O=C(Nc1ccc2c(c1)OCO2)NC1CCN(c2ccnc(NCc3ccc(F)cc3)n2)CC1`: the growth inhibition in assay [1] was 15%; in assay [4], 88% (active). In addition, the inhibition in assay [2] was 33%; in assay [3], 3%. In addition, the result in assay [5], in assay [6], in assay [7] and in assay [8] was inactive.
For `COc1c(C2CCN(CCCCNC(=O)c3ccc(-c4ccc(Cl)cc4)c(O)c3)CC2)ccc2c1CCCC2`, the growth inhibition is 99% (active) in assay [1] and 102% (active) in assay [4]. In addition, the values for the inhibition in assay [2] and in assay [3] were 91% (active) and -5%, respectively. Moreover, the outcome in assay [5], in assay [6], in assay [7] and in assay [8] was inactive.
With `CC(=O)C1=NN(c2ccc(C)cc2)C(c2cccs2)N1c1ccccc1` (stereo not given), the growth inhibition in assay [1] is 64% (active); in assay [4], 89% (active). For the same compound, the inhibition in assay [2] and in assay [3] was -4% throughout. The result in assay [5], in assay [6], in assay [7] and in assay [8] was inactive.
As for `CCN(CC)CCN(CCN(CC)CC)c1ccc2c(c1)Sc1c(Cl)ccc(Cl)c1S2`, the values for the growth inhibition in assay [1] and in assay [4] were 94% (active) and 98% (active), respectively. Further, the results for the inhibition in assay [2] and in assay [3] were 31% and -5%, respectively. Besides, the outcome in assay [5], in assay [6], in assay [7] and in assay [8] was inactive.
Consider `Cc1cc(NC(=O)c2ccco2)ccc1OC1CCN(Cc2ccc(F)cc2)C1` (stereo not given), for which the growth inhibition was 92% (active) in assay [1] and 96% (active) in assay [4]. Moreover, the inhibition in assay [2] and in assay [3] was 5% in each case. For the same compound, the result in assay [5], in assay [6], in assay [7] and in assay [8] was inactive.
Take `Oc1ccc2ccccc2c1CNCC1CCCCC1`: the figures for the growth inhibition in assay [1] and in assay [4] were 93% (active) and 98% (active), respectively. Moreover, the figures for the inhibition in assay [2] and in assay [3] were -12% and -5%, respectively. Besides, the outcome in assay [5], in assay [6], in assay [7] and in assay [8] was inactive.
`CS(=O)(=O)NCCCNCc1ccc(-c2ccc(-c3nc4ccc(C(F)(F)F)cc4[nH]3)cc2)cc1`: the figures for the growth inhibition in assay [1] and in assay [4] were 83% (active) and 100% (active), respectively. Moreover, the figures for the inhibition in assay [2] and in assay [3] were 25% and 1%, respectively. The outcome in assay [5], in assay [6], in assay [7] and in assay [8] was inactive.
Regarding `Cc1ccc(C(=O)Nc2ccc(Nc3ccnc4cc(-c5ccncc5)ccc34)cc2O)cc1`, the growth inhibition in assay [1] is 100% (active); in assay [4] it was 97% (active). Further, the results for the inhibition in assay [2] and in assay [3] were 14% and 1%, respectively. For the same compound, the result in assay [5], in assay [6], in assay [7] and in assay [8] was inactive.
For `CC(C)NCc1ccc(-c2cccc(-c3nc4ccc(F)cc4[nH]3)c2)cc1`, the growth inhibition in assay [1] was 96% (active); in assay [4] it was 101% (active). Further, the figures for the inhibition in assay [2] and in assay [3] were 14% and -4%, respectively. Further, the outcome in assay [5], in assay [6], in assay [7] and in assay [8] was inactive.
`Fc1ccc(C=NNc2nc3ccccc3[nH]2)cc1`: the growth inhibition in assay [1] is 58% (active); in assay [4] it was 98% (active). Also, the inhibition in assay [2] was -7%; in assay [3], -2%. For the same compound, the result in assay [5], in assay [6], in assay [7] and in assay [8] was inactive.
Take `Cc1cc(NCCC(=O)NCCOc2ccccc2)nc(NCCc2ccccc2)n1`: the growth inhibition is 9% in assay [1] and 99% (active) in assay [4]. Besides, the results for the inhibition in assay [2] and in assay [3] were -6% and -1%, respectively. In addition, the outcome in assay [5], in assay [6], in assay [7] and in assay [8] was inactive.
On to `O=S(=O)(NCCN1CCCC1)c1ccc(-c2cccc(CNCc3ccc(F)cc3)c2)cc1`, for which the growth inhibition in assay [1] is 41%; in assay [4], 100% (active). Also, the inhibition in assay [2] was 76% (active); in assay [3] it was -2%. In addition, the outcome in assay [5], in assay [6], in assay [7] and in assay [8] was inactive.
Consider `COc1cc(C(=O)N2CCOC(CCN3CC[C@@H]4c5ccccc5C[C@@H]43)(c3ccc(Cl)c(Cl)c3)C2)cc(OC)c1OC` (stereo not given in full), for which the growth inhibition in assay [1] is 82% (active); in assay [4], 88% (active). Also, the figures for the inhibition in assay [2] and in assay [3] were 32% and 1%, respectively. Further, the result in assay [5], in assay [6], in assay [7] and in assay [8] was inactive.
